In PubChem BioAssay (NCATS):
Where “and” joins values, the source holds several entries; their conditions need not be identical. Identical values can stand only once.

Assay: qHTS profiling for inhibitors of Plasmodium falciparum (3D7) proliferation (AID 743322);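 further: infected erythrocytes exposed to compound for 72 h before lysis; 100% = DMSO vehicle wells and 0% = 0.29 µM artemisinin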
Settings: P. falciparum 3D7 proliferation; at 28.7 µM (top of the series) unless noted
Source text: Plasmodium falciparum is a virulent malarial parasite that kills 1-2 million people worldwide each year. Transmitted by mosquitoes, the sporozoite form of the parasite enters the blood stream to infect hepatocytes, where they become merozoites that infect red blood cells (erythrocytes). Within erythrocytes, merozoites begin a […] cycle of growth and division, after which the parasite is released to infect new red blood cells. Gametocytes, which form within erythrocytes as well, circulate in the bloodstream and are ingested by the mosquito, thereby completing the life cycle. To profile malarial isolates for differential chemical responses and to identify inhibitors of malarial growth, an assay that measures P. falciparum growth and replication within erythrocytes was employed. This assay uses a DNA binding fluorescent dye (SYBR Green) to detect parasite DNA following cell lysis. Because mature erythrocytes lack DNA, only Plasmodium-derived DNA is detected.
The SYBR Green viability assay was adapted from a method described previously (Plouffe et al., 2008). For screening 3 ul culture medium was dispensed into 1536 well black clear bottom plates (Aurora Biotechnologies) using a Multidrop Combi (Thermo Fisher Scientific Inc.), 23 nL compounds in DMSO were added by a pin tool (Kalypsys), and 5 ul of erythrocytes infected with P. falciparum (0.3% parasitemia, 2.5% hematocrit final concentration) were added. The plates were incubated at 37 C in a humidified incubator in 5% CO2 for 72 h, and 2 ul lysis buffer (20 mM Tris HCl, 10 mM EDTA, 0.16% saponin, 1.6% triton X, 10X SYBR Green I supplied as 10,000X […] by Invitrogen) was added to each well. The plates were mixed for 25 sec with gentle shaking and incubated overnight at room temperature in the dark. The following morning, fluorescence intensity at 485(14) nm excitation and 535(25) nm emission wavelengths was measured on an EnVision (Perkin Elmer) plate reader. Plate reads were normalized relative to the control inhibitor (0.29 uM artemisinin) and vehicle (DMSO) wells present on each plate and then corrected by an algorithm using vehicle-only control plates at the beginning and end of the compound plate stack.

First: Nc1cccc(S(=O)(=O)N2CCCN(S(=O)(=O)c3ccc4c(c3)OCCO4)CC2)c1
Second: S=C(NCc1ccc2c(c1)OCO2)N1CCN(c2ncnc3c2oc2ccccc23)CC1
The remaining parasite growth % (stronger effect = lower value) of the first is higher: 111% for the first, 75.4% for the second.

First: Nc1nc2[nH]cc(CCc3ccc(C(=O)N[C@@H](CCC(=O)O)C(=O)O)cc3)c2c(=O)[nH]1
Second: CCCCCCCc1ccc(CCc2cccc(O)c2C(=O)O)cc1
The remaining parasite growth % (stronger effect = lower value) of the first is lower: 14.6% for the first, 93% for the second.

Going from O=C(C=Cc1ccc(/C=C/C(=O)Nc2ccc(C3=NCCN3)cc2)cc1)Nc1ccc(C2=NCCN2)cc1 to Cc1ccnc(NS(=O)(=O)c2ccc(NC(=O)Nc3ccc(S(=O)(=O)Nc4nccc(C)n4)cc3)cc2)n1, the remaining parasite growth % (stronger effect = lower value) falls from 15.9% to 12%.

Going from CC1(C)Cc2c(-c3ccccc3)c(-c3ccc(Cl)cc3)c(CC(=O)O)n2C1 to CC(C)OC(=O)C1=CN(C(=O)c2ccc(F)c(F)c2)CC(C)(C)c2c1[nH]c1ccccc21, the remaining parasite growth % (stronger effect = lower value) rises from 6.49% to 15.1%.

Going from COc1ccccc1[C@H](c1cccc2ccccc12)[C@@](C)(C#N)C(=O)N1CCC(c2cccc(C(F)(F)F)c2)CC1 to O=C(Nc1cccnc1)N1CCC(Cc2cccc(Oc3ccc(C(F)(F)F)cn3)c2)CC1, the remaining parasite growth % (stronger effect = lower value) rises from 1.65% to 8.79%.

Compared with CC1(C)CNc2cc(NC(=O)c3cccnc3NCc3ccncc3)ccc21, CS(=O)(=O)c1cccc(CNc2nc(Nc3ccc4c(c3)CCC(=O)N4)ncc2C(F)(F)F)c1 is higher in remaining parasite growth % (stronger effect = lower value): 70.1% for the first, 106% for the second.

First: COc1cc2c(cc1OC)CN(CCc1ccc(NC(=O)c3cccc4c(=O)c5cccc(OC)c5[nH]c34)cc1)CC2
Second: CCCc1nc2c(C)cc(-c3nc4ccccc4n3C)cc2n1Cc1ccc(-c2ccccc2C(=O)O)cc1
The remaining parasite growth % (stronger effect = lower value) of the first is lower: -0.733% for the first, 103% for the second.

First: Cc1cc([C@@H](C)Nc2ccccc2C(=O)O)c2nc(N3CCOCC3)cc(=O)n2c1
Second: CCOc1cc(N2CCC(O)CC2)ccc1Nc1ncc2c(n1)N(C)c1ccccc1C(=O)N2C
The remaining parasite growth % (stronger effect = lower value) of the first is higher: 50.6% for the first, 6.85% for the second.

First: CCCS(=O)(=O)Nc1ccc(F)c(C(=O)c2c[nH]c3ncc(Cl)cc23)c1F
Second: O=C(NOC[C@H](O)CO)c1ccc(F)c(F)c1Nc1ccc(I)cc1F
The remaining parasite growth % (stronger effect = lower value) of the first is lower: 90.9% for the first, 106% for the second.

Going from CCOc1ccc(Cc2cc([C@@H]3O[C@H](CO)[C@@H](O)[C@H](O)[C@@H]3O)ccc2Cl)cc1 to O=C(O)CCc1ccc(NCc2cccc(Oc3ccccc3)c2)cc1, the remaining parasite growth % (stronger effect = lower value) falls from 46.7% to 29.5%.

Compared with Cc1csc(NC(=O)c2sc3nc4c(c(C(F)(F)F)c3c2N)CCC4)n1, O=C1CCCC2=C1C(c1[nH]ncc1Cl)N=C(Nc1nc3ccccc3o1)N2 (stereo not given) is higher in remaining parasite growth % (stronger effect = lower value): 100% for the first, 115% for the second.

First: CCCc1nn(C)c2c(=O)[nH]c(-c3cc(S(=O)(=O)N4CCN(C)CC4)ccc3OCC)nc12
Second: COc1ccc(-c2ccc3c(N4CCOCC4)nc(N4C[C@@H](C)O[C@@H](C)C4)nc3n2)cc1CO
The remaining parasite growth % (stronger effect = lower value) of the first is higher: 98.3% for the first, 20.8% for the second.

First: Nc1nccc(-c2ccc3noc(-c4ccc(Cl)cc4)c3c2)n1
Second: COc1ccc(-c2c(-c3ccc(O)cc3O)n[nH]c2C)cc1
The remaining parasite growth % (stronger effect = lower value) of the first is higher: 77.1% for the first, 1.98% for the second.

Going from COCC(=O)NCC=Cc1ccc2ncnc(Nc3ccc(Oc4ccc(C)nc4)c(C)c3)c2c1 to COc1cc(Oc2ccnc3cc(OC)c(OC)cc23)ccc1NC(=O)NC(C)c1nccs1 (stereo not given), the remaining parasite growth % (stronger effect = lower value) rises from 28.2% to 69.7%.

Compared with O=C1[C@H](Cc2ccc(O)cc2)N2C(=O)CCN(C(=O)NCc3ccccc3)[C@H]2CN1Cc1cccc2ccccc12, COc1ccc(CC2=NN3C([C@@H](CCc4ccccc4)[C@@H](C)O)=NC(C)C3C(=O)N2)cc1OC (stereo not given in full) is higher in remaining parasite growth % (stronger effect = lower value): 32.3% for the first, 71.5% for the second.

Going from N#CC[C@H](C1CCCC1)n1cc(-c2ncnc3[nH]ccc23)cn1 to CCOC(=O)N[C@@H]1CC[C@@H]2[C@@H](C1)C[C@H]1C(=O)O[C@H](C)[C@H]1[C@@H]2C=Cc1ccc(-c2cccc(F)c2)cn1, the remaining parasite growth % (stronger effect = lower value) falls from 57.9% to 1.23%.

Compared with CNC(=O)c1ccc(C)c(-n2c(C)cc(OCc3ccc(F)cc3F)c(Br)c2=O)c1, Cc1cc(Nc2nc(N[C@@H](C)c3ncc(F)cn3)ncc2Cl)n[nH]1 is higher in remaining parasite growth % (stronger effect = lower value): 91.9% for the first, 108% for the second.

With CC(C)(Sc1ccc(CCN(CCCCC2CCCCC2)C(=O)NC2CCCCC2)cc1)C(=O)O the remaining parasite growth % (stronger effect = lower value) was 98.9%.

For CN([C@@H](Cc1ccc(OS(=O)(=O)c2cccc3cnccc23)cc1)C(=O)N1CCN(c2ccccc2)CC1)S(=O)(=O)c1cccc2cnccc12, the remaining parasite growth % (stronger effect = lower value) was 0.0531% and -0.942%.
With Cc1cc(SCc2sc(-c3ccc(C(F)(F)F)cc3)nc2C)ccc1OCC(=O)O the remaining parasite growth % (stronger effect = lower value) was 106% and 98.8%.
In the case of COc1ccc2nc(S(=O)Cc3ncc(C)c(OC)c3C)[nH]c2c1 (stereo not given), the remaining parasite growth % (stronger effect = lower value) is reported as 91.3% and 101%.
For OC(CN1CCC(Cc2ccc(F)cc2)CC1)c1ccc(Cl)cc1 (stereo not given), the remaining parasite growth % (stronger effect = lower value) was 1.14% and 5.06%.

CCOC(=O)C1=C[C@@]2(CC)CCCN3CCc4c(n1c1ccccc41)[C@H]32 gave a remaining parasite growth % (stronger effect = lower value) of 66.2% [at 18.4 µM].
